The record followed here is PubChem BioAssay.

A short description of assay [1]: antimalarial activity against Dd2 strain (AID 2302;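 active = growth inhibition above 50% at the single 2 µM test dose, taken to imply half-maximal potency below 2 µM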;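 also: 0% = DMSO untreated growth and 100% = chloroquine plus artemisinin killed control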). To be noted: P. falciparum Dd2 in RBCs, LDH growth readout, 72 h; at 2 µM; hits give high values.
Assay [2] can be described thus: HepG2 cytotoxicity, primary screen, cytotoxicity control for P. falciparum antimalarial project, cell-based, ATP luminescence (AID 2303;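 active = inhibition above 50%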;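 also: 0% = DMSO wells and 100% = digitonin-killed cells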). To be noted: HepG2 viability, 24-48 h, at 10 µM, hits give high values.
The target of assay [3] is L-lactate dehydrogenase (Plasmodium falciparum (isolate CDC / Honduras)) (UniProt Q27743). As to the kind of experiment: PfLDH activity inhibition – cell lysate, 3D7 strain, counter-screen for P. falciparum growth inhibition project (AID 2304).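 Also: 0% = vehicle and 100% = reference inhibitor.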 The settings on record: P. falciparum 3D7 crude extract, LDH APAD/NBT absorbance; at 2 µM; hits give high values. In general terms: Counterscreens check selectivity or assay interference.
Chain of L-lactate dehydrogenase (Plasmodium falciparum (isolate CDC / Honduras)) (Q27743 whole entry, looked up): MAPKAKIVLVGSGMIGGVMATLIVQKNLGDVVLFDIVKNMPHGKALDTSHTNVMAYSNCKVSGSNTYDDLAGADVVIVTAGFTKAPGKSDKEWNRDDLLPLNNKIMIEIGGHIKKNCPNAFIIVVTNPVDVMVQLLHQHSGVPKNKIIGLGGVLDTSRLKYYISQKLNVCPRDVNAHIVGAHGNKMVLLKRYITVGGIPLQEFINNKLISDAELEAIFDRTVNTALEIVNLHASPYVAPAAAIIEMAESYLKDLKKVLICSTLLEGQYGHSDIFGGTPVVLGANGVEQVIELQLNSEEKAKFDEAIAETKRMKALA

Assay [4] can be described thus: inhibition of 3D7 malaria parasite growth – strain 3D7 (AID 2306).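 Also: 0% = DMSO wells and 100% = chloroquine plus artemisinin control wells.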 The settings on record: P. falciparum 3D7 erythrocytic growth, LDH absorbance, 72 h; at 2 µM; hits give high values.
Assay [5] deals with Calcium-dependent protein kinase 1 (Plasmodium falciparum (isolate 3D7)) (UniProt P62344). Kind of assay: PfCDPK1 kinase inhibitors, biochemical, TCAMS library (AID 1159585; cut-off not given, nearly all actives have IC50 up to about 0.98 µM;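 also: inhibitors leave more ATP so luminescence rises with inhibition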). The settings on record: recombinant PfCDPK1, Kinase-Glo ATP depletion luminescence. On the technique in general: Kinase-Glo measures the ATP left after a reaction by luminescence.
Chain of Calcium-dependent protein kinase 1 (Plasmodium falciparum (isolate 3D7)) (P62344 whole entry, looked up): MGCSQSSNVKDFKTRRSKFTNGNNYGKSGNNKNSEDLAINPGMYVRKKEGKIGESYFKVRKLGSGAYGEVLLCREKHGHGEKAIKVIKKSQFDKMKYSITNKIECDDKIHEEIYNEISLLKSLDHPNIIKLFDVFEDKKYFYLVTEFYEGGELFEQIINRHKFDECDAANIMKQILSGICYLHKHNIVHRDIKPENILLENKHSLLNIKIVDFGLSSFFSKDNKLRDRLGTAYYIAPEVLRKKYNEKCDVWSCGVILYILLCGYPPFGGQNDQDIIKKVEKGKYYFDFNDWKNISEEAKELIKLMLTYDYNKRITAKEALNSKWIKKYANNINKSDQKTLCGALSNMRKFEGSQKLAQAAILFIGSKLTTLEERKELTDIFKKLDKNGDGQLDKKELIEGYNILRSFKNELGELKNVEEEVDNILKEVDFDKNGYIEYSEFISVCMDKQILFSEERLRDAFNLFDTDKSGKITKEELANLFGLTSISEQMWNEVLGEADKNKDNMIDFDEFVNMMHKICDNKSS
Assay [6] has as its target Plasmodium falciparum protein kinase 6 (PK6, PF3D7_1337100) (UniProt Q8IDW1). As to the kind of experiment: PfPK6 kinase inhibitors, biochemical, TCAMS library (AID 1159586). To be noted: recombinant PfPK6, Kinase-Glo ATP depletion luminescence.
Assay [7] addresses Protein kinase 7 (PK7), Plasmodium falciparum 3D7 (PF3D7_0213400) (UniProt Q7YTF7). Kind of assay: inhibition of Plasmodium PK7 catalytic activity – biochemical, TCAMS antimalarial set, Kinase-Glo luminescence (AID 1159587). To be noted: recombinant PfPK7, Kinase-Glo ATP depletion luminescence.
Assay [8] has as its target Calcium-dependent protein kinase 4 (Plasmodium falciparum (isolate 3D7)) (UniProt Q8IBS5). As to the kind of experiment: PfCDPK4 kinase inhibitors, biochemical, TCAMS library (AID 1159588; cut-off not given, nearly all actives have IC50 up to about 0.91 µM). The settings on record: recombinant PfCDPK4, Kinase-Glo ATP depletion luminescence.

Molecules are shown by their SMILES. Values without a mark were called inactive. For some of these results: Measured potencies and affinities stand elsewhere. Active and inactive are the calls of the source. Unless noted, no rule for the calls is given here.

Chain of Plasmodium falciparum protein kinase 6 (PK6, PF3D7_1337100) (Q8IDW1 1-305): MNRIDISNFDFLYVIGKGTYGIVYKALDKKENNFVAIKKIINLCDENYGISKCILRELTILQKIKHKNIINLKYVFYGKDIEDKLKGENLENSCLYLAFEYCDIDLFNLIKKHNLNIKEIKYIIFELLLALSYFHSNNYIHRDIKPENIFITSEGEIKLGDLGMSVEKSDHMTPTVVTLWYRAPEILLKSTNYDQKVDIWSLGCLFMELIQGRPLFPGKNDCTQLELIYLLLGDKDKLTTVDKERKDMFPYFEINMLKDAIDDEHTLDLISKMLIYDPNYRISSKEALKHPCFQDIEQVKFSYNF
Chain of Calcium-dependent protein kinase 4 (Plasmodium falciparum (isolate 3D7)) (Q8IBS5 whole entry, looked up): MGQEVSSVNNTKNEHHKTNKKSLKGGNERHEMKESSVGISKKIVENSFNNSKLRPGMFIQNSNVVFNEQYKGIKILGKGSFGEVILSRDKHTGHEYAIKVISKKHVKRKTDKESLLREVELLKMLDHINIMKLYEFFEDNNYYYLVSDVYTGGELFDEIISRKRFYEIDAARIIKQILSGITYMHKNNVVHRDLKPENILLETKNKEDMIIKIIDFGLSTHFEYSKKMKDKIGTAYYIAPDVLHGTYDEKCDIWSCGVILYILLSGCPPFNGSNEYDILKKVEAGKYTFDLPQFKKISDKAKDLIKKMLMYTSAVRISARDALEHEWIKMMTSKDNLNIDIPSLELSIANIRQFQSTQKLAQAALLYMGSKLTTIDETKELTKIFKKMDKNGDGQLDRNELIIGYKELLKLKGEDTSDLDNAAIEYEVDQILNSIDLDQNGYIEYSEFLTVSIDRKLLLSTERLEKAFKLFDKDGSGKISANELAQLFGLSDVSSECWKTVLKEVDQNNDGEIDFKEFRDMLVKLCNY
Chain of Protein kinase 7 (PK7), Plasmodium falciparum 3D7 (PF3D7_0213400) (Q7YTF7 1-343): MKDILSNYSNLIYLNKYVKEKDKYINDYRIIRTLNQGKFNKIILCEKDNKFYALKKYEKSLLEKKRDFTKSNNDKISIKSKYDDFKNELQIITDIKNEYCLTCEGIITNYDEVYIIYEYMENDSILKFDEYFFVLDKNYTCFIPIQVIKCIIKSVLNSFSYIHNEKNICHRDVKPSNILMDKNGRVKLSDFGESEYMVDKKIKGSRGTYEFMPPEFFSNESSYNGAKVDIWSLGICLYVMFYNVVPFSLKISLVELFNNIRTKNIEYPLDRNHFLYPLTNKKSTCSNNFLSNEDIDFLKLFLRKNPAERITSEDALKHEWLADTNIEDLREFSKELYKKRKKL

Take `O=C(Nc1ccc(Cl)cc1)c1ccc(CN2CCCN(Cc3cccc(Cl)c3)CC2)cc1`: the growth inhibition in assay [1] was 15%; in assay [4] it was 96% (active). Besides, the inhibition (commonly the relative decrease from the control value, in per cent) in assay [2] was 53% (active); in assay [3], 1%. The outcome in assay [5], in assay [6], in assay [7] and in assay [8] was inactive.
On to `CC[C@H](C)CNC(=O)c1ccnc(-c2cccc(CN(C)C3CCN(C)CC3)c2)c1`, for which the figures for the growth inhibition in assay [1] and in assay [4] were 33% and 100% (active), respectively. The inhibition in assay [2] was -19%; in assay [3], -1%. The result in assay [5], in assay [6], in assay [7] and in assay [8] was inactive.
`COCc1ccc(CN2CCC(C(=O)Nc3ccc(-c4nc5ccccc5[nH]4)cc3)CC2)o1`: the values for the growth inhibition in assay [1] and in assay [4] were 13% and 97% (active), respectively. Moreover, the inhibition was 13% in assay [2] and -5% in assay [3]. Further, the outcome in assay [5], in assay [6], in assay [7] and in assay [8] was inactive.
In the case of `CC(C)(C)OC(=O)NCc1ccc(Nc2nnc(-c3ccc(OCC(=O)NCc4ccc(C(C)(C)C)cc4)c([N+](=O)[O-])c3)o2)cc1`, the growth inhibition is 82% (active) in assay [1] and 96% (active) in assay [4]. Further, the inhibition in assay [2] was 10%; in assay [3] it was -2%. Moreover, the result in assay [5], in assay [6], in assay [7] and in assay [8] was inactive.
Take `CC(C)NCC(O)COc1ccc(Cc2ccc(OCC(O)CNC(C)C)cc2)cc1` (stereo not given): the results for the growth inhibition in assay [1] and in assay [4] were 18% and 100% (active), respectively. Besides, the values for the inhibition in assay [2] and in assay [3] were -8% and -5%, respectively. For the same compound, the outcome in assay [5], in assay [6], in assay [7] and in assay [8] was inactive.
As to `C[C@@H]1CN(c2cnn(Cc3ccc(NC(=O)Nc4cccc(C(F)(F)F)c4)cc3)c(=O)c2Cl)C[C@H](C)N1`, the values for the growth inhibition in assay [1] and in assay [4] were 31% and 86% (active), respectively. In addition, the values for the inhibition in assay [2] and in assay [3] were -10% and -7%, respectively. The outcome in assay [5], in assay [6], in assay [7] and in assay [8] was inactive.
For the compound `O=C(c1ccccc1N=Nc1c(-c2ccccc2)[nH]n(-c2ccccc2)c1=O)N1CCOCC1`, the growth inhibition is 2% in assay [1] and 97% (active) in assay [4]. The inhibition in assay [2] was 0%; in assay [3] it was -1%. The result in assay [5], in assay [6], in assay [7] and in assay [8] was inactive.
In the case of `CCc1cn2c3c(cc(C(=O)N[C@@H](Cc4ccccc4)[C@H](O)CN[C@@H](C)CC)cc13)N(C)S(=O)(=O)CC2`, the growth inhibition in assay [1] was 98% (active); in assay [4] it was 99% (active). Besides, the inhibition is 2% in assay [2] and -2% in assay [3]. The result in assay [5], in assay [6], in assay [7] and in assay [8] was inactive.
`NC(N)=NN=Cc1ccc2c(ccc3ccccc32)c1`: the growth inhibition in assay [1] was 68% (active); in assay [4], 100% (active). Besides, the inhibition is 9% in assay [2] and 6% in assay [3]. Besides, the result in assay [5], in assay [6], in assay [7] and in assay [8] was inactive.
Regarding `Cc1cc(NN=Cc2cccc(F)c2)c2ccc(F)cc2n1`, the growth inhibition in assay [1] was 99% (active); in assay [4], 101% (active). Moreover, the inhibition in assay [2] is 2%; in assay [3], -2%. The outcome in assay [5], in assay [6], in assay [7] and in assay [8] was inactive.
`Cc1ccc(C)c(C2CCN(CCCCNC(=O)c3ccc(NC(=O)c4ccc(Cl)cc4)cc3)CC2)c1`: the values for the growth inhibition in assay [1] and in assay [4] were 13% and 94% (active), respectively. The inhibition in assay [2] was 15%; in assay [3] it was 7%. Further, the result in assay [5], in assay [6], in assay [7] and in assay [8] was inactive.
On to `O=C(Nc1ccc(S(=O)(=O)N2CCCC2)cc1)c1cc(-c2cccnc2)nc2ccc(Cl)cc12`, for which the figures for the growth inhibition in assay [1] and in assay [4] were 95% (active) and 97% (active), respectively. Besides, the inhibition was 4% in assay [2] and -6% in assay [3]. Besides, the outcome in assay [5], in assay [6], in assay [7] and in assay [8] was inactive.
`N#Cc1cccc(C(O)CN(Cc2ccccc2)Cc2ccccc2)c1` (stereo not given): the growth inhibition in assay [1] is 100% (active); in assay [4] it was 101% (active). Moreover, the inhibition in assay [2] is 12%; in assay [3], 1%. Also, the result in assay [5], in assay [6], in assay [7] and in assay [8] was inactive.
Turning to `COC(=O)c1cc(C(O)CNC(C)CCCc2ccccc2)ccc1O` (stereo not given), the growth inhibition in assay [1] is 97% (active); in assay [4] it was 99% (active). Besides, the inhibition was 17% in assay [2] and 0% in assay [3]. The outcome in assay [5], in assay [6], in assay [7] and in assay [8] was inactive.
With `COc1ccc(OC)c(-c2ccc(=O)n(CC(=O)Nc3cccc4ccccc34)n2)c1`, the growth inhibition in assay [1] was 95% (active); in assay [4], 101% (active). In addition, the figures for the inhibition in assay [2] and in assay [3] were -9% and 3%, respectively. Further, the result in assay [5], in assay [6], in assay [7] and in assay [8] was inactive.
Regarding `Cc1cccc2[nH]c(-c3ccc(-c4cccc(NC(=O)C(C)CN5CCN(C)CC5)c4)s3)nc12` (stereo not given), the growth inhibition in assay [1] is 75% (active); in assay [4] it was 97% (active). Also, the inhibition was 11% in assay [2] and -6% in assay [3]. In addition, the result in assay [5], in assay [6], in assay [7] and in assay [8] was inactive.
In the case of `Cc1nc(N=C(N)N)nc2cc3c(cc12)CCC3`, the growth inhibition in assay [1] was 58% (active); in assay [4], 90% (active). In addition, the inhibition was 17% in assay [2] and 5% in assay [3]. Also, the result in assay [5], in assay [6], in assay [7] and in assay [8] was inactive.
Take `Clc1ncccc1-c1nc(NCCC(c2ccccc2)c2ccccc2)no1`: the growth inhibition in assay [1] is 82% (active); in assay [4], 94% (active). Moreover, the inhibition in assay [2] is 12%; in assay [3] it was 3%. The outcome in assay [5], in assay [6], in assay [7] and in assay [8] was inactive.
Regarding `CCCn1c(SCC(=O)Nc2cc(Cl)ccc2Cl)n[nH]c1=O`, the growth inhibition is 53% (active) in assay [1] and 88% (active) in assay [4]. Besides, the inhibition in assay [2] was -5%; in assay [3], -2%. Moreover, the result in assay [5], in assay [6], in assay [7] and in assay [8] was inactive.
In the case of `COc1cccc(-c2ccc(C(=O)NCC3CCCN(Cc4cccc(C(F)(F)F)c4)C3)s2)c1` (stereo not given), the growth inhibition was 18% in assay [1] and 85% (active) in assay [4]. For the same compound, the inhibition in assay [2] was 10%; in assay [3], 0%. The result in assay [5], in assay [6], in assay [7] and in assay [8] was inactive.
